Measured values: PubChem BioAssay (NCATS)
Inconclusive results are not listed. A call without a number means that no potency is given here. The source made the active and inactive calls. Calls come from the whole dose curve; as a rule, active = well fitted curve in the direction sought with a large enough effect; inconclusive = small, poorly fitted or top-dose-only effect, or another doubt; inactive = no such curve, though single readings can be large; an effect the other way counts as inactive or inconclusive.

Tests used:
[1] = target: Aldehyde dehydrogenase, mitochondrial (Homo sapiens) (UniProt P05091); assay: qHTS for Inhibitors of the Aldehyde Dehydrogenase Family (ALDH2) Primary screen (AID 2061308); note: nearly all actives have a fitted effect of over 55% in size
[2] = target: Retinaldehyde dehydrogenase 3 (Homo sapiens) (UniProt P47895); assay: qHTS for Inhibitors of the Aldehyde Dehydrogenase Family (ALDH1A3) Primary screen (AID 2061315)

Structure (SMILES)	Potency [1]	Potency [2]
Cc1nc(C(C)N(C)c2ncnc3ccc(-c4ccc5c(c4)OCO5)cc23)cs1 (configuration not stated)	inactive	inactive
O=C(Cc1ccccc1)NC(c1ccco1)c1cc(Cl)c2cccnc2c1O (configuration not stated)	inactive	inactive
Cc1ccc(OCCn2c(CCNC(=O)CCc3ccccc3Br)nc3ccccc32)cc1	inactive	inactive
COC(=O)C1=CO[C@@H](O[C@@H]2O[C@H](CO)[C@@H](O)[C@H](O)[C@H]2O)[C@H]2[C@@H]1[C@H](O)[C@H](O)[C@]2(C)O	inactive	inactive
O=S(=O)(c1ccc2c(c1)OCCO2)N1CCN(S(=O)(=O)c2cccc[n+]2[O-])CC1	inactive	inactive
NC(=O)C1CCN(c2nc(-c3cccc([N+](=O)[O-])c3)cs2)CC1	inactive	inactive
Cc1cc(C)nc(NC(=S)N2CCN(c3cc(Cl)c(Cl)cc3Cl)CC2)c1	inactive	inactive
O=C(COc1ccccc1Br)NCCc1nc2ccccc2[nH]1	inactive	inactive
Cc1ccnc(NC(=O)N2CCN(c3cccc(C(F)(F)F)c3)CC2)c1	inactive	inactive
CCOC(=O)c1cccc(NC(=O)Nc2nnc(-c3ccncc3)s2)c1	inactive	inactive
Cc1ccc(NS(=O)(=O)c2ccc3c(c2)CCC(=O)N3)cc1Cl	inactive	inactive
CC(C)Nc1nc(C#N)nc(Nc2ccccc2)n1	inactive	inactive
COc1ccc(C2=Nn3c(nnc3-c3ccccc3C)SC2)cc1OC	inactive	inactive
O=C1CCCC2=C1C(c1[nH]ncc1Cl)NC(=NCc1nccs1)N2 (configuration not stated)	inactive	inactive
CCOC(=O)c1ccc(-c2ccc3ncnc(NCCc4cnc[nH]4)c3c2)o1	inactive	inactive
N#Cc1nc(Nc2cccc(Cl)c2)c2ncn(C3CCCC3)c2n1	inactive	inactive
CC(C)(C)OC(=O)NCc1nnc(C(C(=O)OCc2ccccc2)c2ccccc2)s1 (configuration not stated)	inactive	inactive
O=C(Nc1ccc(-n2ccnc2)c(F)c1)Nc1nnc(-c2ccncc2)s1	inactive	inactive
O=[S+]([O-])(Nc1ccc(N2CCNCC2)cc1)c1ccc(NCc2ccc(Cl)cc2O)cc1	inactive	inactive
O=C(Nc1nc(-c2ccccc2)cs1)c1ccncc1NS(=O)(=O)c1cccs1	inactive	inactive
Cc1sc(C)c2c1C(=O)NS2(=O)=O	inactive	inactive

Structure (SMILES)	Potency [1]	Potency [2]
O=C1N/C(=C\c2ccco2)C(=O)N1Cc1ccc(F)cc1	inactive	inactive
O=C(Nc1ccc(Cl)cc1)Nc1cccc(-c2cccc(N3CCCC3)n2)c1	inactive	inactive
O=C(NC1CCCc2c1cnn2-c1ccc(F)cc1F)c1cnon1 (configuration not stated)	inactive	inactive
Cc1cccc(-n2cnc3cc(C(=O)N4CCOCC4)ccc32)c1	inactive	inactive
Cc1cc(C(C#N)c2ccc(Cl)cc2)c(Cl)cc1NC(=O)c1cc(I)cc(I)c1O (configuration not stated)	inactive	inactive
COc1ccc(C(=O)Nc2nc(-c3ccccc3)cs2)c(NS(=O)(=O)c2ccc(C)cc2)c1	inactive	inactive
Cc1cc2c(s1)c1cnn(Cc3c(C)cc(F)cc3C)c(=O)c1n2C	inactive	inactive
CN(Cc1ccco1)c1ncnc2ccc(-c3ccc4c(c3)OCO4)cc12	inactive	inactive
Cc1ccc(C2N=C(Nc3nc4ccccc4o3)NC3=C2C(=O)CCC3)s1 (configuration not stated)	inactive	inactive
COCCCc1cc(F)c(S(=O)(=O)N2CCN(S(=O)(=O)c3ccc4c(c3)OCCO4)CC2)cc1F	inactive	inactive
O=C1CCc2cc(S(=O)(=O)Nc3ccccc3F)ccc2N1	inactive	inactive
COCCNC(=O)Nc1ccc2nc(-c3cccs3)c(-c3cccs3)nc2c1	inactive	inactive
O=C1CCC2=C1C1(CCCC1)N=C(Nc1nc3ccccc3o1)N2	inactive	inactive
FC(F)Oc1ccc(C2=Nn3c(nnc3-c3ccccc3Cl)SC2)cc1OCC1CC1	inactive	inactive
Cc1nc(NC2CCCCC2)c2nc(-c3ccccc3)n(CCN3CCCC3)c2n1	inactive	inactive
CCOc1ccc(CCNC(=O)c2cnon2)cc1OCC	inactive	inactive
N[C@H](Cc1ccccc1)C(=O)Nc1ccc(Cl)cc1C(=O)c1ccc[nH]1	inactive	inactive
O=C(O)CNC(=O)CNC(=O)CNC(=O)CSC(=O)c1ccccc1	inactive	inactive
NC(=O)C1CCN(c2nc(-c3ccc(N)cc3)cs2)CC1	inactive	inactive
COc1ccc(CC(=O)Nc2ccc(S(=O)(=O)Nc3cc(C)on3)cc2)cc1C	inactive	inactive
